Among the data in PubChem BioAssay AID1347383 (Zoeller Lab, School of Medicine, Boston University, 2020) are outcome values, retold here.

Calls of active or inactive are those of the source.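 Rule for the calls: active = cell survival after UV exposure 2 SD above solvent-only control wells at 10 µM, confirmed on one or two repeats; inactive = the rest.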

The experiment can be described thus: cell survival after pyrene fatty acid photosensitization – ZR-82 cells, Analyticon library, screen 2, phospholipid biosynthesis inhibitor project, primary screen (AID 1347383).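 Note: survival reflects blocked phospholipid synthesis cutting uptake of the phototoxic fatty acid; compound and fatty acid exposure 3 h then viability read next day.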 The following applies: ZR-82 CHO cells, pyrene-fatty acid UV killing, CellTiter Blue; at 10 µM; peroxisome-deficient CHO-K1 variant; with DGAT-1, DGAT-2 and ACAT inhibitors.
For `O=c1c(-c2ccc(O)cc2O)coc2cc(O)cc(O)c12`, the outcome was inactive.

`C=C1C(=O)OC2C1C(O)CC1(C)C(O)CCC(C=O)C21` (stereo unspecified): the outcome was inactive.

Consider `C[C@@H]1CCC2C(C)(C)[C@H](O)CC[C@]2(C)[C@@]12Cc1c(O)cc3c(c1O2)CNC3=O` (stereo partly specified), for which the result was inactive.

As for `C=C(C(=O)O)C(CCCCCC)C(=O)O` (stereo unspecified), the result was inactive.

Turning to `COc1c2c(nc3occc13)C(CC=C(C)C)(OC)C(O)CC2` (stereo unspecified), the outcome was inactive.

With `COc1ccc(-c2coc3cc(O)ccc3c2=O)cc1`, the result was inactive.

As to `CCC(C)C(=O)OC1CCC=C2C=CC(C)C(CCC(O)CC(O)CC(=O)OC)C21` (stereo unspecified), the outcome was inactive.

In the case of `O=C(/C=C(O)/C=C/c1ccc(O)cc1)/C=C/c1ccc(O)cc1`, the result was inactive.

With `C=C1C(=O)OC2/C=C(\C)C3=CC(=O)C(C)(CC(OC(=O)/C(C)=C/COC(C)=O)C12)O3` (stereo unspecified), the result was inactive.

Regarding `COc1cc(CCc2ccc(OCC(O)C(C)(C)O)cc2)cc2c1OCO2` (stereo unspecified), the result was inactive.

In the case of `C=C1C(=O)O[C@@H]2/C=C(\C)CC/C=C(\C(=O)O)C[C@@H](OC(=O)/C(C)=C/C)C12` (stereo partly specified), the result was inactive.

Take `C/C=C/CCc1cc(O)c2c(c1)OC(C)C2CO` (stereo unspecified): the outcome was inactive.

With `Nc1ccn(C2CC(O)C(CO)O2)c(=O)n1` (stereo unspecified), the result was inactive.

Consider `COC12CC3C(C(C)C1=CC(=O)O2)C(O)C(OC(=O)/C=C/c1ccccc1)C1(O)C(C)(C)CCCC31C` (stereo unspecified), for which the outcome was inactive.

As for `CCCCCC1=C(CO)C(O)C(O)CC1=O` (stereo unspecified), the result was inactive.

For the compound `C=C1C(=O)O[C@@H]2C[C@H](C)[C@@]3(O)C=C(C(C)=O)C4(CC3C[C@H]12)C(=O)O[C@H]1C[C@@H](C)C(CCC(C)=O)=CC[C@H]14` (stereo partly specified), the result was inactive.
